More than one record can exist for a structure, and the calls need not agree. Activity calls are given as the source filed them. The calls were made as follows: active = hit-call score of the fitted dose curve at least 0.9, where 1 is the maximum; inactive = score below 0.9.
How the values were obtained:
[1] = target: Transcription factor E2F1 (Homo sapiens) (UniProt Q01094); test: ATG_E2F_CIS: Attagene CIS-FACTORIAL HepG2 Assay for human E2F Transcription Factor 1 (AID 2282935); settings: HepG2 Attagene cis-reporter, E2F reporter RNA transcripts; actives raise or lower the signal
Transcription factor E2F1 (Homo sapiens), sequence (Q01094 whole entry, looked up): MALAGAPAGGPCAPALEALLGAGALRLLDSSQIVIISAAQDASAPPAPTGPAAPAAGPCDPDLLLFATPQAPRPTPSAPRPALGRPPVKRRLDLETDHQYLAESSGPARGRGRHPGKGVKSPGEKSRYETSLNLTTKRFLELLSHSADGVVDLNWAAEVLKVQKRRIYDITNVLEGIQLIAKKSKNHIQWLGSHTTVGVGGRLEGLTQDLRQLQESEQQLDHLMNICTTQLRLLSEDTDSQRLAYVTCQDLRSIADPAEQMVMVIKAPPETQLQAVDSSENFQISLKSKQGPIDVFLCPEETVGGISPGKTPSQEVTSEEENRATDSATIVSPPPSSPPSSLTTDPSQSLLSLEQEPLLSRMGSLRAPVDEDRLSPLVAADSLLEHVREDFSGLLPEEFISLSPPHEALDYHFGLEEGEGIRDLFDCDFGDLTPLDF
Procedure, shortened: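 Liver-derived HepG2 cells expressing transfected promoter-driven reporter units received test chemical for 24 hours. Signal gains or losses were fitted bidirectionally against DMSO.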

[2] = ATG_E_Box_CIS: Attagene CIS-FACTORIAL HepG2 Assay for human Enhancer Box (E-box) (AID 2282936); settings: HepG2 E-box cis-reporter transcription, actives raise or lower the signal
Procedure, shortened: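 In this cell-based setup, HepG2 cells bearing transfected promoter-driven reporter units were exposed to chemicals for 24 h; reporter transcripts were amplified, 6-FAM-labelled, cut with HpaI and sized by capillary electrophoresis.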

[3] = ATG_M_61_CIS: Attagene CIS-FACTORIAL HepG2 Assay for M61 Transcription Factor (Internal Marker) (AID 2282937); settings: HepG2 Attagene CIS-FACTORIAL M61 internal marker reporter; actives raise or lower the signal
Procedure, shortened: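 Readout is reporter mRNA by RT-PCR, fluorescent primer extension and capillary electrophoresis, with gain or loss fitted relative to DMSO. Transfected HepG2 cells carrying endogenous-TF-driven cis reporters were exposed to chemicals for 24 hours.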

[4] = ATG_EGR_CIS: Attagene CIS-FACTORIAL HepG2 Assay for human Early Growth Response 1 (EGR1) (AID 2282938); settings: HepG2 Attagene CIS-FACTORIAL EGR reporter mRNA; actives raise or lower the signal
Procedure, shortened: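 After 24 h compound exposure, RNA from reporter-transfected HepG2 cells was reverse-transcribed, PCR-amplified, fluorescently labelled and resolved by capillary electrophoresis. EGR1 reporter transcript changes, up or down, were fitted against DMSO, reflecting endogenous transcription-factor activity.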

[5] = ATG_M_19_CIS: Attagene CIS-FACTORIAL HepG2 Assay for M19 Transcription Factor (Internal Marker) (AID 2282939); settings: HepG2 Attagene CIS-FACTORIAL M19 internal marker reporter; actives raise or lower the signal
Procedure, shortened: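 Chemical-treated HepG2 (24 h) with MRTU constructs; reporter transcripts detected by fluorescent RT-PCR fragment analysis on capillary electrophoresis. Internal background marker, DMSO as baseline.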

[6] = ATG_ERE_CIS: Attagene CIS-FACTORIAL HepG2 Assay for Estrogen Response Element (ERE) (AID 2282940); settings: HepG2 ERE cis-reporter, Attagene RNA transcript; actives raise or lower the signal
Procedure, shortened: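 Human liver cells (HepG2) bearing transiently transfected, promoter-regulated reporter units were exposed 24 h. Reporter mRNA induction was detected by capillary electrophoresis of labelled RT-PCR products and fitted bidirectionally to DMSO.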

[7] = ATG_Ets_CIS: Attagene CIS-FACTORIAL HepG2 Assay for human Erythroblast Transformation Specific (ETS) (AID 2282941); settings: HepG2 ETS cis-reporter transcription, actives raise or lower the signal
Procedure, shortened: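 RT-PCR/capillary electrophoresis fluorescence read-out of reporter mRNA; HepG2 transient multi-reporter transfection; 24 h compound exposure; gain or loss of signal fitted bidirectionally relative to DMSO.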

[8] = target: Hepatocyte nuclear factor 3-beta (Homo sapiens) (UniProt Q9Y261); test: ATG_FoxA2_CIS: Attagene CIS-FACTORIAL HepG2 Assay for human Forkhead box A2 (FOXA2) (AID 2282942); settings: HepG2 cis-reporter transcription factor activity, 24 h; actives raise or lower the signal
Hepatocyte nuclear factor 3-beta (Homo sapiens), sequence (Q9Y261 whole entry, looked up): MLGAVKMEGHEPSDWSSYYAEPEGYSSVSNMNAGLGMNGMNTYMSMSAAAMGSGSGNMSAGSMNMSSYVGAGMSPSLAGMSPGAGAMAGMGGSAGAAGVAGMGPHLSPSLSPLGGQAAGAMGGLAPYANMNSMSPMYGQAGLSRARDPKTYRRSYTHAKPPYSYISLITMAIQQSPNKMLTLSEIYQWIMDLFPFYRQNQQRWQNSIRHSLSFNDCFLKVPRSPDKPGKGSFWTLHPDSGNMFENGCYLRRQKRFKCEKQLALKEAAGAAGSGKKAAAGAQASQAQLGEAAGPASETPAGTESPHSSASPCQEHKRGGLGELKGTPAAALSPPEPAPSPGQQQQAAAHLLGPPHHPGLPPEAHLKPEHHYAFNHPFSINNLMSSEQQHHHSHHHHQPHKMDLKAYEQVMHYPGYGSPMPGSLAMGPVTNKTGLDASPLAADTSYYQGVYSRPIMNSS
Procedure, shortened: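 Endogenous transcription factor activity is captured via cis-element-driven reporter transcripts in transfected HepG2. Total RNA taken at 24 h post-dosing; labelled RT-PCR products resolved by capillary electrophoresis. Gain or loss fitted versus DMSO.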

[9] = ATG_FoxO_CIS: Attagene CIS-FACTORIAL HepG2 Assay for human Forkhead box O (FoxO) (AID 2282943); settings: HepG2 Attagene cis-reporter, FoxO element, mRNA; actives raise or lower the signal
Procedure, shortened: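 Transfected HepG2 reporter cells exposed to test chemical for 24 h; reporter RNA measured by reverse transcription, PCR and fluorescent capillary electrophoresis; curves fitted for increases and decreases against DMSO.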

[10] = ATG_GATA_CIS: Attagene CIS-FACTORIAL HepG2 Assay for human GATA Binding Protein (AID 2282944); settings: HepG2 GATA cis-element reporter, Attagene multiplex mRNA; actives raise or lower the signal
Procedure, shortened: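 Transfected cis-reporter HepG2 cells were treated with chemicals for 24 hours. Total RNA was then converted to cDNA, amplified with reporter-specific primers and analysed by fluorescent capillary electrophoresis, using DMSO-treated wells as baseline.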

[11] = ATG_GLI_CIS: Attagene CIS-FACTORIAL HepG2 Assay for human Zinc Finger Protein GLI1 (AID 2282945); settings: HepG2, Attagene cis-factorial reporter mRNA, GLI element; actives raise or lower the signal
Procedure, shortened: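 Transiently transfected HepG2 cells report endogenous transcription factor activity via cis-element-driven reporter units. After 24 h compound exposure, reporter mRNA was measured by RT-PCR with capillary electrophoresis; bidirectional fitting against DMSO baseline.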

[12] = ATG_GRE_CIS: Attagene CIS-FACTORIAL HepG2 Assay for human Glucocorticoid Response Elements (GRE) (AID 2282947); settings: HepG2 GRE cis-reporter, Attagene multiplex mRNA; actives raise or lower the signal
Procedure, shortened: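 Fluorescence intensity of reporter-specific cDNA fragments, separated by capillary electrophoresis, provides the signal. Constructs carry cis-regulating promoters in transiently transfected HepG2 liver cells; 24 h incubation; fitting is bidirectional against DMSO.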

[13] = ATG_ISRE_CIS: Attagene CIS-FACTORIAL HepG2 Assay for human Interferon Regulatory Factor 1 (IRF1) binding to an Interferon-Stimulated Response Element (ISRE) (AID 2282948); settings: HepG2 ISRE cis-reporter (Attagene), mRNA transcription readout; actives raise or lower the signal
Procedure, shortened: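 Read-out: fluorescent RT-PCR products resolved by capillary electrophoresis, reporting endogenous transcription factor activity via ISRE-driven reporter mRNA in transfected HepG2 cells dosed for 24 h; gain or loss fitted relative to DMSO.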

[14] = ATG_M_32_CIS: Attagene CIS-FACTORIAL HepG2 Assay for M32 Transcription Factor (Internal Marker) (AID 2282949); settings: HepG2 Attagene cis-factorial M32 reporter, mRNA; actives raise or lower the signal;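 also: background control marker of the multiplexed CIS panel rather than a real target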
Procedure, shortened: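 HepG2 human liver cells transiently transfected with cis-promoter-driven multiple reporter transcription units, dosed 24 h. Reporter mRNA quantified by RT-PCR, FAM-labelled primer extension, HpaI digest and capillary electrophoresis; bidirectional fit versus DMSO baseline.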

[15] = ATG_M_06_CIS: Attagene CIS-FACTORIAL HepG2 Assay for M06 Transcription Factor (Internal Marker) (AID 2282950); settings: HepG2 Attagene CIS-FACTORIAL M06 internal marker reporter; actives raise or lower the signal
Procedure, shortened: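 Cells (HepG2, transiently carrying cis-driven reporter units) receive chemical for 24 h before RNA isolation. Reporter cDNA is PCR-amplified, FAM-labelled by primer extension, HpaI-digested and sized on a capillary analyser.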

[16] = target: Hypoxia-inducible factor 1-alpha (Homo sapiens) (UniProt Q16665); test: ATG_HIF1a_CIS: Attagene CIS-FACTORIAL HepG2 Assay for human Hypoxia Inducible Factor 1 (HIF1A) (AID 2282951); settings: HepG2 Attagene cis-factorial HIF1a reporter transcription; actives raise or lower the signal
Hypoxia-inducible factor 1-alpha (Homo sapiens), sequence (Q16665 whole entry, looked up): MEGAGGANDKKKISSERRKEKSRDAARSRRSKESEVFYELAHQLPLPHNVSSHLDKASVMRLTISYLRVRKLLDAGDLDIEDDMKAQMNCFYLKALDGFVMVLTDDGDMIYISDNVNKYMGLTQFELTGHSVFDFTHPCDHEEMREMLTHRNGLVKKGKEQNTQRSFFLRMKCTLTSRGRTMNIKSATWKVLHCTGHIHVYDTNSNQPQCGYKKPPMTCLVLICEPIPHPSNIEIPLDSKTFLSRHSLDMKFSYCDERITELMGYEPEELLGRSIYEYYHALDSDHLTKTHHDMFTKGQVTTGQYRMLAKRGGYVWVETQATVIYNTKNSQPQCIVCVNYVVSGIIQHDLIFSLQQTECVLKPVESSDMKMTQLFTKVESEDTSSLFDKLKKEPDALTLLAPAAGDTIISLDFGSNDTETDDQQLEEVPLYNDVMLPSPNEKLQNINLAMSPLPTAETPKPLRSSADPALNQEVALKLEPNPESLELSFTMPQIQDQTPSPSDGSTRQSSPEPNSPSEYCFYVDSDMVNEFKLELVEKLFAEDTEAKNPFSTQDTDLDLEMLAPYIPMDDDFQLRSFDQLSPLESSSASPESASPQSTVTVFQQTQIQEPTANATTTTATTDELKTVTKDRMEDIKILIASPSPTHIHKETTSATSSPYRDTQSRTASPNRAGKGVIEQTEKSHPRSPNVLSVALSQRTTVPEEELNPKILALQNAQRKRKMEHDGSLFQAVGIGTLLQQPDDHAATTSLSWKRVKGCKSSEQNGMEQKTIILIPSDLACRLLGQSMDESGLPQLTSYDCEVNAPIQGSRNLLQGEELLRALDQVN
Procedure, shortened: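 Activity is fitted in both directions relative to DMSO. Reporter transcripts are read by RT-PCR, fluorescent primer extension and capillary electrophoresis after 24 h chemical treatment. The cells are HepG2 carrying transiently transfected cis-element-driven reporter units responding to endogenous factors.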

[17] = target: Hepatocyte nuclear factor 6 (Homo sapiens) (UniProt Q9UBC0); test: ATG_HNF6_CIS: Attagene CIS-FACTORIAL HepG2 Assay for human Hepatocyte Nuclear Factor 6 (HNF6) (AID 2282952); settings: HepG2 Attagene cis-factorial HNF6 reporter transcription; actives raise or lower the signal
Hepatocyte nuclear factor 6 (Homo sapiens), sequence (Q9UBC0 whole entry, looked up, the tested form may be a part): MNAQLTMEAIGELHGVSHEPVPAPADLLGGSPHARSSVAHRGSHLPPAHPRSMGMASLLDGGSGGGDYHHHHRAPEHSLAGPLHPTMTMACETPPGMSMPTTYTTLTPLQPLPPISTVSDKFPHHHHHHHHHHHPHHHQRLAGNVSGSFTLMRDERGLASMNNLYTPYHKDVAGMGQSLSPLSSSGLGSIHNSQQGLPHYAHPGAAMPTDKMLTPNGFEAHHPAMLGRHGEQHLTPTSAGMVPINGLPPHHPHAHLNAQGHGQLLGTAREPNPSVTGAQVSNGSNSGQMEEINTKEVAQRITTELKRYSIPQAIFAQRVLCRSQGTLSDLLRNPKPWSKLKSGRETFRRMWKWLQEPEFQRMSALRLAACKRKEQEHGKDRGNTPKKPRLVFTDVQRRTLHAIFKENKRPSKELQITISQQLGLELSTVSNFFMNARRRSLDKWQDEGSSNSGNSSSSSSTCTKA
Procedure, shortened: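 Readout: fluorescent reporter-transcript fragments resolved by capillary electrophoresis after RT-PCR, reflecting endogenous factor activity in transfected HepG2. Exposure 24 h. Gain or loss of signal fitted bidirectionally against DMSO.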

[18] = target: Heat shock factor protein 1 (Homo sapiens) (UniProt Q00613); test: ATG_HSE_CIS: Attagene CIS-FACTORIAL HepG2 Assay for human Heat Shock Transcription Factor 1 (HSE) (AID 2282953); settings: HepG2 HSE cis-reporter, Attagene RNA transcription; actives raise or lower the signal
Heat shock factor protein 1 (Homo sapiens), sequence (Q00613 whole entry, looked up): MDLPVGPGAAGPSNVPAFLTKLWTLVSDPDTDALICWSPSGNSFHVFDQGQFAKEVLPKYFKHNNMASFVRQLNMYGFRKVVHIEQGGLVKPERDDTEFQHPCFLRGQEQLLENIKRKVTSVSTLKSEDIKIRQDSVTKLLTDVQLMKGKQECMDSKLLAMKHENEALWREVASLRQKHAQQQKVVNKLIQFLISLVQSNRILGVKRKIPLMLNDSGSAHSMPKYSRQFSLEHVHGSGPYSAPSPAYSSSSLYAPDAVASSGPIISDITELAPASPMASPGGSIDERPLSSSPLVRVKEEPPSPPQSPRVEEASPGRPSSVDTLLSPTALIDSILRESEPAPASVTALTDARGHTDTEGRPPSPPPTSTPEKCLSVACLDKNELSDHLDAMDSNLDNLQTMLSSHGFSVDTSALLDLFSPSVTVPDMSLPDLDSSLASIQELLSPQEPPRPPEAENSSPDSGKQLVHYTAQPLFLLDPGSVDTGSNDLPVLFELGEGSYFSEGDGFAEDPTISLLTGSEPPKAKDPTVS
Procedure, shortened: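 Liver-derived HepG2 cells carry transiently introduced multiple reporter units governed by cis promoters. Reporter RNA measured 24 h post-dose through reverse transcription, PCR amplification, fluorescent labelling and capillary electrophoresis, normalised to DMSO.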

[19] = ATG_MRE_CIS: Attagene CIS-FACTORIAL HepG2 Assay for human Metal Responsive Element (MRE) (AID 2282954); settings: HepG2 MRE cis-reporter transcription, Attagene multiplex; actives raise or lower the signal
Procedure, shortened: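 Measured here is mRNA induction from an MRE cis-element reporter in HepG2 after 24 h, quantified by fluorescence of labelled RT-PCR products on capillary electrophoresis; gain- and loss-of-signal fits use DMSO as baseline.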

[20] = target: Bile acid receptor (Homo sapiens) (UniProt Q96RI1); test: ATG_IR1_CIS: Attagene CIS-FACTORIAL HepG2 Assay for human Nuclear Receptor Subfamily 1 Group H Member 4 (NR1H4), IR1 submotif (AID 2282946); settings: IR1 reporter transcription, actives raise or lower the signal
Bile acid receptor (Homo sapiens), sequence (Q96RI1 whole entry, looked up): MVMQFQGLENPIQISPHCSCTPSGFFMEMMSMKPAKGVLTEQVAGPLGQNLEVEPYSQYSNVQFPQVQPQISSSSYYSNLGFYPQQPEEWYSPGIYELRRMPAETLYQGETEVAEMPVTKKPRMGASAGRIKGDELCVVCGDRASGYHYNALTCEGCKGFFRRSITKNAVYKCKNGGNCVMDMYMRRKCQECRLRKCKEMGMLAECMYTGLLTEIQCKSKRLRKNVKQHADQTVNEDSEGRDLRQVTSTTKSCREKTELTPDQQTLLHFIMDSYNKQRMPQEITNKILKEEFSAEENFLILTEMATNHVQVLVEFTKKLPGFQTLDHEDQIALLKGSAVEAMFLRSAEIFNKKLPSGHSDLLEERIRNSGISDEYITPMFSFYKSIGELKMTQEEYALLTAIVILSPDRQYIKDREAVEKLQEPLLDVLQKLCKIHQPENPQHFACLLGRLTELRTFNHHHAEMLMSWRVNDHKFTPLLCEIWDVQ
Procedure, shortened: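 Fluorescence of capillary-separated, HpaI-digested RT-PCR reporter products gave IR1-element mRNA induction in HepG2 cells 24 h after dosing. Endogenous transcription factors drove the cis-regulated reporters; activity was fitted bidirectionally against DMSO.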

In the case of `COc1nc(C)nc(NC(=O)NS(=O)(=O)c2ccccc2Cl)n1`, the outcome [1] is reported as “inactive”, the outcome [2] is reported as “inactive” and the outcome [3] is reported as “inactive”. The outcome [4] was “inactive”, the outcome [5] was “inactive” and the outcome [6] was “inactive”. For the same molecule, the outcome [7] was “inactive”, the outcome [8] was “inactive” and the outcome [9] was “inactive”. For the same molecule, the outcome [10] was “inactive”, the outcome [11] was “inactive” and the outcome [12] was “inactive”. The outcome [13] was “inactive”, the outcome [14] was “inactive” and the outcome [15] was “inactive”. The outcome [16] was “inactive”, the outcome [17] was “inactive” and the outcome [18] was “inactive”. For the same molecule, the outcome [19] was “inactive”.
In the case of `COP(N)(=O)SC` (stereo not given), the outcome [1] is reported as “inactive”, the outcome [2] is reported as “inactive” and the outcome [3] is reported as “inactive”. The outcome [4] was “inactive”, the outcome [5] was “inactive” and the outcome [6] was “inactive”. The outcome [7] was “inactive”, the outcome [8] was “inactive” and the outcome [9] was “inactive”. The outcome [11] was “inactive”, the outcome [20] was “inactive” and the outcome [12] was “inactive”. For the same molecule, the outcome [13] was “inactive”, the outcome [14] was “inactive” and the outcome [15] was “inactive”. The outcome [16] was “inactive”, the outcome [17] was “inactive” and the outcome [18] was “inactive”. The outcome [19] was “inactive”.
With `CCCCNC(=O)OCC#CI` the outcome [1] was “inactive”, the AC50 [2] was 145 µM (active) and the outcome [2] was “inactive”. For the same molecule, the outcome [3] was “inactive”, the outcome [5] was “inactive” and the outcome [6] was “inactive”. The AC50 [7] was 48.7 µM (active), the outcome [7] was “inactive” and the AC50 [8] was 173 µM (active). For the same molecule, the outcome [8] was “inactive”, the AC50 [9] was 26.4 µM (active) and the outcome [9] was “inactive”. The AC50 [10] was 49.2 µM (active), the outcome [10] was “inactive” and the AC50 [11] was 51.8 µM (active). The outcome [11] was “inactive”, the outcome [12] was “inactive” and the AC50 [13] was 33 µM (active). The outcome [13] was “inactive”, the outcome [14] was “inactive” and the outcome [15] was “inactive”. The outcome [16] was “inactive”, the outcome [17] was “inactive” and the AC50 [18] was 25.6 µM (active). For the same molecule, the outcome [18] was “inactive”, the AC50 [19] was 35.9 µM (active) and the outcome [19] was “inactive”.

From PubChem BioAssay (EPA / NIEHS)
